A selection: hits, their analogues and other compounds. The true share with any hit is near 9.2%.
ELG1 genotoxic = genotoxicity induction in ELG1-luciferase HEK293T cells. HEK293T ELG1-luciferase reporter, luminescence, 16 h. Potency, µM (top dose mostly 46 µM), inactives show top-dose activity change, positive = activation, usual class: activators. AID 504466. 330,000 compounds, 1.3% hits; note: % of control where 0% means no effect; nearly all actives have a fitted effect of over 60% in size
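Quantitative HTS format in 1536-well plates. HEK293T ELG1-luciferase reporter cells receive test compound and are incubated 16 hr at 37 °C, 5% CO2; ONE-Glo added, 30 min room temperature, then luminescence read.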
FLuc modulator = counter-screen for miR-21 project: firefly luciferase inhibitors or activators; P08659; purified FLuc, Km substrates, luminescence inhibition; Potency, µM (top dose mostly 57.5 µM), for the others: at the highest dose activity change, negative = inhibition, most hits filed as inhibitors; 360,000 compounds, 6.9% hits; AID 588342;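 note: plate controls were vehicle for no effect and reference inhibitor for full effect; nearly all actives have a fitted effect of over 55% in size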
Target sequence (P08659 whole entry, looked up): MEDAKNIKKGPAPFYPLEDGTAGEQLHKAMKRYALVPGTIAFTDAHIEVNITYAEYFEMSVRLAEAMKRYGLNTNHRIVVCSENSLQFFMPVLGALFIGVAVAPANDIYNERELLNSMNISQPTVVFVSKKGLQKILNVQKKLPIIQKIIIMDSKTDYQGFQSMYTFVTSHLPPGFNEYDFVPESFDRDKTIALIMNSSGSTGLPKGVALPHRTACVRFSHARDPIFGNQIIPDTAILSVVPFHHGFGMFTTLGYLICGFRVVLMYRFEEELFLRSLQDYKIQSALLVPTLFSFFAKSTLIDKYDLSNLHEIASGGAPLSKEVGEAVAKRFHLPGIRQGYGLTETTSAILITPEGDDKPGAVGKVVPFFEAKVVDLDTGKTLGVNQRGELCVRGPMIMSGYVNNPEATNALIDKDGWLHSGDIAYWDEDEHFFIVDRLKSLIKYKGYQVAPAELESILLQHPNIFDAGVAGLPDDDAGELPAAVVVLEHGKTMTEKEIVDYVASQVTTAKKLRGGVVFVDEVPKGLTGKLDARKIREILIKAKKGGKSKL
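Purified P. pyralis luciferase (10nM final) with 10uM D-luciferin and 10uM ATP (Km levels) in 50mM Tris acetate pH 7.5, 10mM Mg acetate, 0.01% Tween-20, 0.05% BSA; qHTS 6-point titration, ~60 µM downward; luminescence read.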
SMN2 splice up = increases expression of the SMN2 splice variant. Potency, µM (highest dose often 46.1 µM), for inactives: at the top dose activity change, positive = activation, hits mostly activators. HEK293 SMN2-luciferase splicing reporter, luminescence, 30-36 h. 210,000 compounds, 2.8% hits; note: % of control where 0% means no effect; nearly all actives have a fitted effect of over 55% in size
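HEK293 cells carry an SMN2 minigene-luciferase reporter in which exon 7 inclusion puts luciferase in frame. Cells were seeded at 2000 cells/well, attached for 10-12 hours, then exposed to compounds for 30-36 hours at 37C before ONE-Glo luminescence.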
NPC1 prom act = NPC1 promoter activation; Potency, µM (top dose mostly 9.22 µM), inactives show at the top dose activation, hits mostly activators; 320,000 compounds, 2.4% hits; Huh7 NPC1 promoter luciferase reporter, 24 h; AID 485313; note: % of control where 0% means no effect; nearly all actives have a fitted effect of over 60% in size
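Quantitative HTS used a cell-based reporter: Huh7 cells stably bearing the NPC1 promoter upstream of luciferase were treated with compounds for 24 h, and promoter activation was read as luminescence.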
ELG1 repair inh = ELG1-dependent DNA repair inhibition; HEK293T ELG1-luciferase reporter, luminescence, 16 h; DNA damage induced by 5-fluorouridine; Potency, µM (top dose mostly 46.1 µM), inactives show top-dose activity change, negative = inhibition, actives largely listed as inhibitors; 330,000 compounds, 2.3% hits; AID 504467; note: % is set by controls: 0 for no effect and ±100 for the full control effect; nearly all actives have a fitted effect of over 55% in size
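5-Fluorouridine DNA damage + compound/DMSO, 2,000 cells/well, 16 h, 37 °C/5% CO2. ONE-Glo, 30 min RT, luminescence. Readout = decrease in reporter signal.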
Rab9 prom act = activates the Rab9 promoter. Huh7 Rab9 promoter-luciferase reporter, luminescence, 24 h. Potency, µM (highest dose often 9.22 µM), inactives show at the highest dose activation, negative = inhibition, most hits filed as activators. 320,000 compounds, 2.8% hits. AID 485297; note: % of control where 0% means no effect; nearly all actives have a fitted effect of over 60% in size
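Luminescence from Amplite-detected luciferase (10 minutes, ambient) reports Rab9 promoter activation. Before that, stable Rab9-luciferase Huh7 cells (1500/well, reduced-serum OP-MEM I plus 10% FBS) were exposed to compound for 24 hours at 37C.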
Numbers without * were called inactive; ? = inconclusive; / = no result shown; [ ] = another dose, or the depositor's remark. Calls come from the whole dose curve; as a rule, active = well fitted curve in the direction sought with a large enough effect; inconclusive = small, poorly fitted or top-dose-only effect, or another doubt; inactive = no such curve, though single readings can be large; an effect the other way counts as inactive or inconclusive. Potency is the fitted concentration of half-maximal effect.

SMILES	ELG1 genotoxic	FLuc modulator	SMN2 splice up	NPC1 prom act	ELG1 repair inh	Rab9 prom act
CCCCn1c(/N=C/c2c[nH]c3ccccc23)nc2ccccc21	-1%	9.5µM*	-25%	2%	-15%	-1%
COc1ccccc1Cn1c(C(C)C)nc2ccccc21	-11%	2%	/	-3%	?	-8%
Cc1c(/C=C/C(=O)c2ccc(C(C)C)cc2)cnn1C	?	1.9µM*	-15%	11%	?	?
O=C(Nc1cc(F)ccc1F)c1cnn2c(C(F)F)cc(-c3ccccc3)nc12	/	4%	-3%	/	/	/
O=C(NCC1CCCO1)C(Cc1ccccc1)N1C(=O)C2C3C=CC(C4CC34)C2C1=O (stereo not given)	-7%	3%	17%	-2%	3%	1%
CN1CCN(c2ncnc3c2cnn3-c2cccc(Cl)c2)CC1	/	13µM*	/	/	/	/
Cc1ccc(CONC(=O)c2ccc(C)cc2)cc1	?	13µM*	/	?	?	?
CC(C)NC(=O)CSc1nc(N)c(NC(=O)c2ccco2)c(=O)[nH]1	1%	0%	10%	0%	1%	-7%
CCC(C)NCC(=O)Nc1ccc(S(N)(=O)=O)cc1 (stereo not given)	0%	-1%	/	-2%	-13%	-1%
COc1cccc(C2CC(c3c(-c4ccccc4)c4cc(Cl)ccc4[nH]c3=O)=NN2S(C)(=O)=O)c1OC (stereo not given)	-17%	3%	17%	0%	23µM*	-16%
O=C(NC1CCCCC1)c1cc(S(=O)(=O)N2CCOCC2)c(Cl)cc1Cl	-2%	3%	/	1%	?	1%
Cc1ccc(-c2nc(SCC(=O)Nc3cc(S(=O)(=O)N4CCCCC4)ccc3Cl)n[nH]2)cc1	0%	15µM*	5%[1.84 µM]	-5%	-14%	-7%
Nc1nc2c(C(=O)N3CCOCC3)nnn2c2ccccc12	?	12µM*	/	3.2µM*	?	3.2µM*
COc1ccc2oc(=O)c(C(=O)Nc3ccccc3O)cc2c1	0.65µM*	0.6µM*	/	1µM*	?	0.4µM*
Cc1cc(C)c(C#N)c(N2CCN(CCOc3ccc(Cl)cc3)CC2)n1	4%	1%	-26%	0%	18µM*	?
O=C(Nc1ncccn1)c1cc(-c2cccc(Br)c2)nc2ccccc12	-8%	27µM*	-15%	0%	?	-4%
O=C(CSc1nnc(Cc2ccccc2)n1Cc1ccco1)NC12CC3CC(CC(C3)C1)C2	-13%	1%	-65%	0%	?	-2%
CN(C)/C=C1/Sc2ccccc2C1=O	-2%	?	8%	11%	?	-4%
O=C(CSCc1ccco1)N1CCc2ccccc21	?	9.5µM*	/	2.8µM*	?	3.5µM*
CC(NC(=O)c1cc(S(=O)(=O)N2CCOCC2)ccc1N1CCCC1)c1ccc(Cl)c(Cl)c1 (stereo not given)	-5%	1%	/	-3%	-12%	-9%
CC1CC(C)(C)CC2(C1)NC(=O)N(CC(=O)NCc1ccccc1F)C2=O (stereo not given)	2%	0%	/	-1%	22%	-2%
CCN(CC)c1ccc(N=Cc2ccccc2[N+](=O)[O-])cc1	-7%	3.8µM*	-22%	-1%	-3%	3%
O=C(Nc1ccccn1)C1CCCN(c2ncnc3c2nc2n3CCCCC2)C1 (stereo not given)	-7%	-2%	/	-3%	-27%	-9%
COc1cc2cnc(-c3ccccc3)c(-c3cccc(C(F)(F)F)c3)c2cc1OC	-11%	1%	/	0%	13µM*	-2%
CC1(C(=O)O)COC(c2ccc(Cl)cc2)OC1 (stereo not given)	-1%	2%	/	-2%	0%	-6%
SMILES	ELG1 genotoxic	FLuc modulator	SMN2 splice up	NPC1 prom act	ELG1 repair inh	Rab9 prom act
O=C(Nc1ccncc1)c1cc(-c2cccc(Br)c2)nc2ccccc12	-18%	-27%	/	3%	?	-7%
Cc1cccc(/C(N)=N/OC(=O)CCc2ccccc2)c1	13%	21µM*	/	19%	?	?
CC(NC(=O)Cc1cccs1)C(c1cccs1)N1CCN(c2ccccc2F)CC1 (stereo not given)	-7%	-1%	/	0%	-13%	5%
Cc1ccc(NC(=O)CSc2ncnc3ccccc23)cc1S(=O)(=O)N1CCCCC1	2%	-20%	-29%	-2%	?	-7%
Cc1cccc(NCc2nnc3n2CCCCC3)c1C	/	-3%	/	/	/	/
OC(CN1CCOCC1)(c1ccccc1)c1ccccn1 (stereo not given)	-1%	-1%	/	-2%	9%	-1%
Oc1ccc(NC(=S)N=Nc2c(O)[nH]c3ccc(Br)cc23)cc1	-5%	-8%	-1%	-2%	16µM*	-1%
CSc1nsc(SC)c1C(=O)NC(=O)Nc1cccnc1	1%	-1%	/	-3%	5%	0%
COc1cccc(-c2nc(COc3ccc(Cl)cc3Cl)no2)c1	7%	15µM*	/	1%	7%	0%
CC(=O)COc1cccc2ccc(/C=C/c3ccc(Br)s3)nc12	-5%	19µM*	/	?	4%	?
O=C(NC(=O)N1CCN(c2cccc(Cl)c2)CC1)c1ccc(Cl)cc1	4%	-1%	/	-4%	4%	-3%
O=C(NNc1ccccc1F)C1CCC1	10%	0%	/	-2%	16µM*	-2%
Cc1cc2nc(CS)[nH]c2cc1C	4%	4.8µM*	/	8%	21%	12%

High-throughput results (PubChem)
